Our source for the PBM binding z-score values is the supplement of paper PMC6555819.

What all share (experiment): PBM binding z-score (relative to random genomic background probes); higher = stronger binding; sequences stand for … in GC…GCGATTGACAGCGTAGAATGAAGG
Experiment [1] concerns PPARg:RXRa DBDmut IVT, anti-RXR (DBD mutation: RXRa K156A/R161A, NR concentration 270 nM, RXRa partner concentration 90 nM). An outline of the steps: (§1)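 Probes were double-stranded and carried 34-nt variable regions with direct-repeat seeds, single-nucleotide variants, half-site ablations and random human genomic background sequences, printed on custom Agilent 4×180K protein-binding microarrays. Arrays were incubated 1 h with ligand-free nuclear receptor dimers in PBS pH 7.4, 2% milk, 0.02% Triton X-100, 1 mM DTT, 0.2 mg/mL BSA and 0.4 mg/ml salmon testes DNA. Antibodies against each partner (one per run) detected binding, and scanned fluorescence was regression-normalized. Binding z-scores use the random background probes as reference.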

Experiment [2] relates to PPARg:RXRa IVT, anti-PPARg (NR concentration 270 nM, RXRa partner concentration 90 nM). An outline of the steps: as §1
The subject of experiment [3] is PPARg DBDmut:RXRa IVT, anti-PPARg (DBD mutation: PPARg1 K132A/R137A, NR concentration 270 nM, RXRa partner concentration 90 nM). An outline of the steps: as §1
The subject of experiment [4] is PPARg DBDmut IVT, anti-PPARg (DBD mutation: PPARg1 K132A/R137A, NR concentration 270 nM). In a few lines: as §1
Experiment [5] deals with PPARg homodimer (NR concentration 180 nM). In a few lines: as §1
The subject of experiment [6] is PXR:RXRa (NR concentration 270 nM, RXRa partner concentration 90 nM). In a few lines:
as §1

Experiment [7] concerns PXR homodimer (NR concentration 270 nM). In a few lines: as §1
In experiment [8] the test system is RARa:RXR (NR concentration 270 nM, RXRa partner concentration 90 nM). An outline of the steps:
as §1

The test system of experiment [9] is RARa homodimer (NR concentration 270 nM). An outline of the steps:
as §1

The test system of experiment [10] is RARb:RXRa (NR concentration 270 nM, RXRa partner concentration 90 nM). In a few lines:
as §1

The test system of experiment [11] is RARb homodimer (NR concentration 270 nM). An outline of the steps: as §1
Experiment [12] deals with RARg:RXRa (NR concentration 270 nM, RXRa partner concentration 90 nM). An outline of the steps:
as §1

Experiment [13] relates to RARg homodimer (NR concentration 270 nM). In a few lines: as §1
The subject of experiment [14] is RXRa DBDmut IVT, anti-RXR (DBD mutation: RXRa K156A/R161A, NR concentration 90 nM). An outline of the steps:
as §1

The test system of experiment [15] is RXRa homodimer (NR concentration 180 nM). In a few lines: as §1
Experiment [16] deals with THRa:RXRa (NR concentration 90 nM, RXRa partner concentration 90 nM). In a few lines: as §1
In experiment [17] the test system is THRa homodimer (NR concentration 90 nM). In a few lines:
as §1

For experiment [18], the system named is VDR homodimer (NR concentration 270 nM). An outline of the steps: as §1

As for TTACCAAGGTGAAGGTCTTTGATCCCTCTGTAGA, the PBM binding z-score in [1] was 1.88; in [2], 3.26; in experiment [3] it was -0.214; in [4], 0.0438; in [5] it was 0.225; in experiment [6], 0.389. Moreover, the PBM binding z-score in experiment [7] is -0.43; in experiment [8], 0.847; in [9] it was -0.184; in experiment [10], 1.65; in [11], 0.775; in [12], 0.2. Moreover, the PBM binding z-score in [13] is 0.513; in experiment [14] it was -0.154; in experiment [15], 0.759; in experiment [16], 1.73; in experiment [17], 0.592; in experiment [18] it was -0.396.
For GCGACTGGGGCATGAGCAGGTTACCATAACTTAA, the PBM binding z-score in experiment [1] was 3.82; in [2], 3.4; in experiment [3], -0.58; in [4] it was -0.475; in experiment [5] it was 0.287; in experiment [6], 0.134. Also, the PBM binding z-score in experiment [7] is -0.328; in experiment [8] it was 0.416; in experiment [9], -0.578; in experiment [10], 0.781; in [11] it was 0.894; in [12] it was 0.84. Also, the PBM binding z-score in experiment [13] was 0.396; in experiment [14] it was -0.489; in experiment [15], 0.385; in [16] it was 0.664; in experiment [17], -0.144; in experiment [18], -0.116.
Regarding ACCGAAAGGTCGAAGGTGAGTATACCCACCCGAA, the PBM binding z-score stood at 0.582 in [1]; 2.06 in experiment [2]; 0.374 in [3]; 0.174 in experiment [4]; 0.885 in [5]; 3.14 in experiment [6]. The PBM binding z-score was 0.0236 in experiment [7]; 4.6 in [8]; 0.157 in experiment [9]; 3.84 in experiment [10]; 2.51 in [11]; 4.53 in experiment [12]. For the same sequence, the PBM binding z-score is 4.2 in [13]; 1.35 in [14]; 5.27 in experiment [15]; 2.11 in experiment [16]; -0.114 in experiment [17]; 0.383 in experiment [18].
TCTATTAGTTGAGGGGCAACCGACGAGTCCGTTT: the PBM binding z-score in experiment [1] was 2.72; in experiment [2] it was 0.341; in experiment [3], 0.599; in experiment [4], 1.29; in [5], 1.09; in experiment [6] it was 0.857. Besides, the PBM binding z-score in experiment [7] came to 0.479; in experiment [8], 0.515; in [9] it was 0.621; in experiment [10] it was 0.903; in experiment [11] it was 0.835; in experiment [12], 0.29. Further, the PBM binding z-score in [13] was found to be 0.252; in experiment [14], 1.83; in experiment [15], 0.746; in [16] it was 0.432; in experiment [17] it was 0.237; in experiment [18], 1.19.
Take GCTATTAGTTGAAAGGGCCACCGAATGATTCTCG: the PBM binding z-score in experiment [1] is 0.635; in experiment [2], -0.116; in [3] it was 0.0939; in [4], -0.248; in experiment [5], 0.586; in [6] it was -0.34. Besides, the PBM binding z-score in experiment [7] was -0.184; in experiment [8], -0.0438; in experiment [9] it was 0.309; in [10] it was 1.02; in [11], 1.19; in experiment [12], 0.331. In addition, the PBM binding z-score in experiment [13] is 0.583; in [14] it was 0.436; in [15], 0.34; in experiment [16], 0.0196; in [17], -0.402; in experiment [18] it was 0.169.
Turning to GCGACTGCGGCAAAGCAGGTTACCATAAGGTTGG, the PBM binding z-score is -0.386 in experiment [1]; -0.26 in experiment [2]; -0.756 in [3]; -1.23 in experiment [4]; -0.726 in experiment [5]; -0.186 in [6]. Further, the PBM binding z-score in experiment [7] is -0.666; in [8] it was 0.143; in experiment [9], -1.11; in experiment [10] it was -0.06; in [11] it was 0.0926; in [12], -0.183. Moreover, the PBM binding z-score in experiment [13] was -0.487; in [14], -0.499; in experiment [15] it was -0.0388; in [16], 0.953; in experiment [17] it was -0.402; in experiment [18], -0.315.
For the sequence CGAACTAGGTAATCCAGGACAGTGAATACATTGA, the PBM binding z-score is 5.67 in [1]; 4.69 in experiment [2]; 0.81 in [3]; 0.796 in experiment [4]; 0.0161 in experiment [5]; -0.34 in experiment [6]. Besides, the PBM binding z-score in [7] was -0.311; in experiment [8] it was -0.156; in [9], 0.04; in [10], 0.0507; in experiment [11], -0.194; in experiment [12], 0.0775. The PBM binding z-score in [13] was 0.29; in [14], 0.502; in experiment [15], -0.0168; in [16], 1.85; in experiment [17], 0.946; in [18], -0.254.
